PubChem BioAssay
Activity calls are given as the source filed them.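 The calls were made as follows, unless noted: active = inhibition at or above 50% at 10 µM; inactive = inhibition below 50%.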

Experiments:
[1] = inhibitors of TNFa-induced NFkB p65 translocation, primary screen, imaging, HUVEC, MLSMR starter and 10KST1 sets (AID 438;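 active = inhibition above 20% together with a positive visual image hit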;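 also: compound added about 3h40 before a 20 min TNFalpha stimulation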;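 as to inhibition: signal is the nuclear over cytoplasmic p65 intensity ratio per well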); settings: HUVEC TNFa-induced p65 nuclear translocation; cell count: measured here: nuclei count (cytotoxicity indicator), at 2.08 µM; inhibition: at 2 µM, stronger effect = higher value, 0% TNFa-plus-vehicle, 100% no-TNFa wells
[2] = inhibitors of mutant huntingtin aggregation, primary screen, imaging, exon1htt(103Q)mCFP cells, high-content imaging (AID 483;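 active = visual image review flags a hit and inhibition of aggregation exceeds 20%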;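 also: compound exposure lasted 3 days before fixation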;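 as to nuclei count: percent of the per-plate median nuclei count of sample wells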); settings: exon1htt(103Q)mCFP cell line, aggregate imaging, at 2 µM; inhibition of aggregation: stronger effect = higher value; nuclei count: measured here: cell count, toxicity
[3] = inhibitors of E-selectin induction by TNFa, primary screen, imaging, HUVEC, immunofluorescence, MLSMR starter and 10KST1 sets (AID 487;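 active = visually confirmed hit in the image check and inhibition above 20%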;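 as to inhibition: signal is fraction of cell area covered by stained E-selectin grains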;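 as to nuclei count: 100% = median nuclei count of all wells on the same plate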); settings: HUVEC TNFalpha-induced E-selectin immunofluorescence imaging, at 2 µM; inhibition: stronger effect = higher value; nuclei count: measured here: cell number, toxicity
[4] = target: Voltage-gated potassium channel subunit beta-2 (Rattus norvegicus) (UniProt P62483); experiment: KvBeta enzyme negative modulators, primary screen, biochemical, NADPH fluorescence (AID 622;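 active = fluorescence slope higher than the sample average by over 3 SD, cut at about -0.22 in these data, passing the limit was not always enough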;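 also: slope of raw intensity against log time taken from 70 to 1610 s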); settings: recombinant KvBeta, 4-cyanobenzaldehyde reduction, at 10 µM, stronger effect = higher value
Voltage-gated potassium channel subunit beta-2 (Rattus norvegicus), sequence (P62483 whole entry, looked up): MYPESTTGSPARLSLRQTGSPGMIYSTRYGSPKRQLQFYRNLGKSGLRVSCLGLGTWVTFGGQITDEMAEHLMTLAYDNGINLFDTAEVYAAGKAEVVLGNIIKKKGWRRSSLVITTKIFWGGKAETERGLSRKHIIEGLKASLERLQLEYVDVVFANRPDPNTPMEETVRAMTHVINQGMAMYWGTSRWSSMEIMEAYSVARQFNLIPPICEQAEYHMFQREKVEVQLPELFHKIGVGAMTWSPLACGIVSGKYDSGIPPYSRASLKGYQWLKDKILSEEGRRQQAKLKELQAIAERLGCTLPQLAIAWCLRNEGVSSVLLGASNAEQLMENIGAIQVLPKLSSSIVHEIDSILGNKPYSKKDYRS

[5] = target: Voltage-gated potassium channel subunit beta-2 (Rattus norvegicus) (UniProt P62483); experiment: KvBeta positive modulators, primary screen, biochemical, NADPH fluorescence (AID 623;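 active = NADPH fluorescence slope more negative than the mean of all samples by about 3 SD, 99.7% confidence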;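 also: fluorescence intensity change per second fitted from 20 to 320 s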); settings: Recombinant KvBeta, NADPH fluorescence decrease slope, 10 min; at 10 µM; stronger effect = lower value
[6] = target: Alpha-2C adrenergic receptor (Homo sapiens) (UniProt P18825); experiment: modulators of alpha2C/GIRK thallium flux, primary screen, cell-based, HEK293 alpha2C/GIRK1/2 (AID 624;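 active = fluorescence slope after compound addition differing from the mean of all screened samples at 99.7% confidence, in either direction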;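 also: slope of fluorescence ratio to pre-addition baseline per second over 15 to 24 s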); settings: thallium flux BTC fluorescence, at 10 µM, actives lie on both sides
Alpha-2C adrenergic receptor (Homo sapiens), sequence (P18825 whole entry, looked up): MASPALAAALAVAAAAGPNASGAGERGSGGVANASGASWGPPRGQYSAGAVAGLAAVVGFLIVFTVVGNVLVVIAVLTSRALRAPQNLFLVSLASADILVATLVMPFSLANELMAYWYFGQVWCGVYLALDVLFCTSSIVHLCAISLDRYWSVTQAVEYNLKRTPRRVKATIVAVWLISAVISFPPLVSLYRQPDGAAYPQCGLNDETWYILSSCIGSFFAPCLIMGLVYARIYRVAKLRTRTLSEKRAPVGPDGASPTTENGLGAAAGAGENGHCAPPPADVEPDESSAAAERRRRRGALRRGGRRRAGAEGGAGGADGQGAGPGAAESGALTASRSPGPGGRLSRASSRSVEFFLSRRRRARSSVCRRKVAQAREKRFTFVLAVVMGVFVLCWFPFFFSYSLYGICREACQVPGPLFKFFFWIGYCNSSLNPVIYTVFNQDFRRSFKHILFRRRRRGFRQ

[7] = inhibitors of Sendai virus-induced IRF3 signaling, primary screen, TLR/RLR signaling modifier project, cell-based, Sendai virus stimulus, luciferase, 10K MLSCN set (AID 602276); settings: HEK293 RL24 IRF3 luciferase reporter, at 10 µM, stronger effect = higher value;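 also: firefly luciferase from ISG56 promoter only with Renilla not read in this screen; 0% = Sendai virus plus DMSO and 100% = medium plus DMSO without virus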
[8] = inhibitors of poly I:C-induced TLR3 signaling, primary screen, cell-based, poly I:C stimulus, luciferase, 10K MLSCN set (AID 602277;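 active = inhibition of the reporter signal at or above 50%; inactive = inhibition below 50%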); settings: HEK293-TLR3 RL24 IRF3 luciferase reporter, at 10 µM, stronger effect = higher value

Structure (SMILES)	cell count [1]	inhibition [1]	inhibition of aggregation [2]	nuclei count [2]	inhibition [3]	nuclei count [3]	fluorescence slope [4]	NADPH fluorescence slope [5]	slope [6]	inhibition [7]	inhibition [8]
c1ccc2ncc(-n3cnnn3)cc2c1	705	-4.7% (inactive)	7.3% (inactive)	110%	-118% (inactive)	117%	-0.411 (inactive)	-2e-05 (inactive)	0.00684 (inactive)	9.03% (inactive)	11.8% (inactive)
CCN(CC)C(=O)C1CCCN(Cc2ccc(N(C)C)cc2)C1 (centres undefined)	376	0% (inactive)	-25.6% (inactive)	99%	-48.8% (inactive)	124%	-0.462 (inactive)	7.7e-05 (inactive)	0.00605 (inactive)	17.9% (inactive)	26.8% (inactive)
CCCS(=O)(=O)Nc1c(C(=O)O)[nH]c2ccccc12	665	-11.9% (inactive)	-26.1% (inactive)	108%	-79.9% (inactive)	147%	-0.415 (inactive)	-3.3e-05 (inactive)	0.00314 (inactive)	12.6% (inactive)	29% (inactive)
CCOc1cc(S(=O)(=O)Nc2ccccn2)ccc1F	382	4.8% (inactive)	0.1% (inactive)	107%	29.7% (inactive)	99.7%	-0.62 (inactive)	4.6e-06 (inactive)	0.0046 (inactive)	5.64% (inactive)	-11.5% (inactive)
Nc1nc(-n2cnnc2)nn1-c1ccccc1	414	5.5% (inactive)	-0.2% (inactive)	97%	-44% (inactive)	118%	-0.366 (inactive)	-3e-05 (inactive)	0.0053 (inactive)	4.93% (inactive)	4.43% (inactive)
Cc1ccc(-c2nc3ncccc3o2)cc1NC(=O)c1ccco1	317	0.6% (inactive)	-1.4% (inactive)	102%	-107% (inactive)	102%	-0.429 (inactive)	2.8e-06 (inactive)	0.00563 (inactive)	-1.98% (inactive)	14.6% (inactive)
CCOC(=O)C1CCN(c2c(NC3CCCc4ccccc43)c(=O)c2=O)CC1 (centres undefined)	672	6.6% (inactive)	-3.3% (inactive)	86.1%	-22.1% (inactive)	98.7%	-0.571 (inactive)	-3e-05 (inactive)	0.00585 (inactive)	7.84% (inactive)	29.9% (inactive)
Cc1cc(C)c2c(C)nn(C3CCCCC3)c2n1	318	1.7% (inactive)	27.2% (inactive)	79.1%	33.7% (inactive)	86.7%	-0.514 (inactive)	1.4e-05 (inactive)	0.00644 (inactive)	-18.5% (inactive)	-5.34% (inactive)
Cc1cc(C)cc(NC(=O)C2CCCN(S(=O)(=O)c3cnc[nH]3)C2)c1 (centres undefined)	595	17.2% (inactive)	-39.1% (inactive)	97.1%	-30% (inactive)	124%	-0.523 (inactive)	1.2e-05 (inactive)	0.00642 (inactive)	14.1% (inactive)	33.8% (inactive)
CC(=O)NCCOc1cccc(OCCNC(C)=O)c1	369	2.8% (inactive)	6.8% (inactive)	103%	-22.5% (inactive)	117%	-0.432 (inactive)	4e-05 (inactive)	0.00674 (inactive)	-7.84% (inactive)	-11.9% (inactive)
O=C(NCc1ccccn1)c1cccs1	254	12.5% (inactive)	2.9% (inactive)	91.4%	-1.8% (inactive)	95.7%	-0.479 (inactive)	-5.3e-05 (inactive)	0.00519 (inactive)	-4.29% (inactive)	5.52% (inactive)
CCCC(=O)Nc1c2c(nn1-c1ccc(OC)cc1)CS(=O)C2 (centres undefined)	472	4.2% (inactive)	-25.4% (inactive)	117%	-70.5% (inactive)	100%	-0.476 (inactive)	-3.3e-05 (inactive)	0.00523 (inactive)	10.8% (inactive)	22.2% (inactive)
CC(=O)N1CCN(C(=O)COc2ccc(Br)cc2)CC1	518	-6.3% (inactive)	-1.5% (inactive)	93.7%	-21.9% (inactive)	139%	-0.592 (inactive)	-5.6e-05 (inactive)	0.00597 (inactive)	5.88% (inactive)	13.4% (inactive)
COc1cccc(CNC(=O)C2CCN(C(=O)N(C)C)CC2)c1	569	8.3% (inactive)	-46.5% (inactive)	52.8%	-15.7% (inactive)	109%	-0.345 (inactive)	-6.9e-05 (inactive)	0.00563 (inactive)	11.6% (inactive)	32.8% (inactive)
